Results on 14 sequences are retold here after the supplement of paper PMC6555819.

Holding throughout (assay): PBM binding z-score (relative to random genomic background probes); higher = stronger binding; sequences stand for … in GC…GCGATTGACAGCGTAGAATGAAGG
Assay [1] relates to RARb homodimer (NR concentration 270 nM). Summed up: (§1)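 On custom Agilent 4×180K arrays, double-stranded probes with 34-nt variable regions carried direct-repeat seeds, single-nucleotide variants, half-site ablations or random human genomic background. Ligand-free nuclear receptor dimers were applied for 1 h, and binding was read with antibodies against each partner (one per run). Binding z-scores come from regression-normalized fluorescence, with the random background probes as reference.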

Assay [2] relates to RARg:RXRa (NR concentration 270 nM, RXRa partner concentration 90 nM). Summed up: as §1
In assay [3] the test system is RARg homodimer (NR concentration 270 nM). Summed up:
as §1

Assay [4] has as its system RXRa DBDmut IVT, anti-RXR (DBD mutation: RXRa K156A/R161A, NR concentration 90 nM). Summed up: as §1
For assay [5], the system named is RXRa homodimer (NR concentration 180 nM). Summed up: as §1
Assay [6] deals with THRa:RXRa (NR concentration 90 nM, RXRa partner concentration 90 nM). Summed up: as §1
Assay [7] has as its system THRa homodimer (NR concentration 90 nM). Summed up:
as §1

The subject of assay [8] is VDR homodimer (NR concentration 270 nM). Summed up: as §1

On to TCTGCAAGGTCAGTTGGTCAGCTAACGAGCTGCC, for which the PBM binding z-score came out at 3.59 in assay [1]; 4.63 in assay [2]; 5.16 in assay [3]; 2.42 in assay [4]; 2.78 in assay [5]; 3.02 in assay [6]. The PBM binding z-score in assay [7] amounted to 0.921; in assay [8], 1.12.
TAGGCTAGGTCATTCAGGGGCCAGTATAGAAAGC: the PBM binding z-score in assay [1] stood at 3.57; in assay [2], 6.42; in assay [3], 4.85; in assay [4] it was 1.71; in assay [5], 3.26; in assay [6] it was 3.7. The PBM binding z-score in assay [7] is 0.658; in assay [8], 1.95.
As to TAGCCTAGGTCAGATCGGGCCGGTATACGCTATA, the PBM binding z-score in assay [1] was 1.98; in assay [2], 2.67; in assay [3] it was 3.43; in assay [4], -0.551; in assay [5] it was 0.992; in assay [6], 3.11. For the same sequence, the PBM binding z-score in assay [7] is 0.09; in assay [8] it was -0.328.
For the sequence CCTACTGGGCCAAAAAGGTCTTTGATGCCGATAA, the PBM binding z-score in assay [1] was 0.452; in assay [2] it was -0.217; in assay [3] it was -0.013; in assay [4] it was -0.428; in assay [5], -0.121; in assay [6], -0.113. The PBM binding z-score was -0.671 in assay [7] and -0.382 in assay [8].
Turning to AATACAGGGTCACTAGGCCAGACTAGGTACGAAT, the PBM binding z-score in assay [1] was 3.25; in assay [2] it was 5.28; in assay [3], 4.68; in assay [4] it was 2.72; in assay [5], 5.35; in assay [6], 3.44. In addition, the PBM binding z-score in assay [7] came out at 1.22; in assay [8], 2.17.
For the sequence CAGACAGGGTCAGCTAGGCCAGAGTAGGGACGGC, the PBM binding z-score was found to be 3.06 in assay [1]; 4.3 in assay [2]; 4.64 in assay [3]; 1.59 in assay [4]; 4.42 in assay [5]; 3.01 in assay [6]. Further, the PBM binding z-score in assay [7] was found to be 0.505; in assay [8], 0.912.
Regarding TCTATTAGTTGATTAGGGCAACAGAAACAGCGGA, the PBM binding z-score turned out to be 0.664 in assay [1]; 0.691 in assay [2]; 0.686 in assay [3]; 0.926 in assay [4]; 0.691 in assay [5]; 0.607 in assay [6]. The PBM binding z-score in assay [7] was found to be 0.289; in assay [8], 0.253.
As to ACTTACGGGTCAACGAGGTTAGAGCACGCGTATA, the PBM binding z-score in assay [1] turned out to be 3.62; in assay [2] it was 5.52; in assay [3], 5.15; in assay [4] it was 2.34; in assay [5], 5.87; in assay [6], 3.7. Moreover, the PBM binding z-score in assay [7] is 0.878; in assay [8], 2.6.
As to TCTTGTAGATCAAGAAGGTTAAGAAAGCCTGAGT, the PBM binding z-score in assay [1] is 0.784; in assay [2] it was 0.407; in assay [3], 0.315; in assay [4], 0.387; in assay [5] it was 0.863; in assay [6] it was 0.451. Also, the PBM binding z-score in assay [7] is -0.553; in assay [8] it was 0.21.
Turning to AATACACGGTCACTAGGCCAGAGTAGGTACGAAT, the PBM binding z-score in assay [1] stood at 1.85; in assay [2] it was 1.78; in assay [3], 2.19; in assay [4], 0.0529; in assay [5], 0.672; in assay [6] it was 0.48. Also, the results for the PBM binding z-score in assay [7] and in assay [8] were -0.267 and 0.314, respectively.
Take AGTACGAGGGCAATGAGTTGATAGCACGGGTGGC: the PBM binding z-score in assay [1] turned out to be 1.2; in assay [2], 1.06; in assay [3], 1.62; in assay [4], 2.1; in assay [5] it was 0.711; in assay [6], 1.07. Moreover, the PBM binding z-score in assay [7] was -0.111; in assay [8], 2.98.
On to GCGCCTGGGGCATCAGCAGGTTACCATAACTTAA, for which the PBM binding z-score in assay [1] is 0.912; in assay [2] it was 0.748; in assay [3], 0.657; in assay [4], -0.312; in assay [5], 0.179; in assay [6], 0.955. Further, the PBM binding z-score is -0.0466 in assay [7] and -0.553 in assay [8].
For the sequence ATCTCTAGGGAACCAAGTTCAGTGAATGCCGAAC, the PBM binding z-score in assay [1] amounted to 1.21; in assay [2], 0.277; in assay [3] it was 0.53; in assay [4], 0.569; in assay [5], 0.332; in assay [6], 0.497. For the same sequence, the PBM binding z-score in assay [7] was -0.301; in assay [8] it was 2.58.
On to AGAATGAGGTTATACGTAGATCAGGGTAGAAAGT, for which the PBM binding z-score amounted to 1.33 in assay [1]; 1.82 in assay [2]; 1.34 in assay [3]; 1.81 in assay [4]; 2.24 in assay [5]; 2.42 in assay [6]. For the same sequence, the values for the PBM binding z-score in assay [7] and in assay [8] were 0.874 and 1.21, respectively.
